# Results: ChEMBL document CHEMBL3988442, “University of Dundee, Small-Polar-MMV Screening Library” (2021)
# For some assays here: Potency and affinity values are given separately.
# What was measured:
# Set-up in all cases: scale not given: direction of the effect not stated beside the values
# [1] = target: Protein translocase subunit SecA (Escherichia coli (strain K12)) (UniProt P10408); assay: Assay to Identify E. coli SecA ATPase Inhibitors; format: functional; conditions: 30 µM
# [2] = target: T1, Ubiquitin-activating enzyme e1, putative (Leishmania donovani (strain BPK282A1)) (UniProt E9BSI1); assay: Leishmania donovani Ubiquitin Activating Enzyme (LdE1); format: functional; conditions: 30 µM
# T1 sequence (whole entry): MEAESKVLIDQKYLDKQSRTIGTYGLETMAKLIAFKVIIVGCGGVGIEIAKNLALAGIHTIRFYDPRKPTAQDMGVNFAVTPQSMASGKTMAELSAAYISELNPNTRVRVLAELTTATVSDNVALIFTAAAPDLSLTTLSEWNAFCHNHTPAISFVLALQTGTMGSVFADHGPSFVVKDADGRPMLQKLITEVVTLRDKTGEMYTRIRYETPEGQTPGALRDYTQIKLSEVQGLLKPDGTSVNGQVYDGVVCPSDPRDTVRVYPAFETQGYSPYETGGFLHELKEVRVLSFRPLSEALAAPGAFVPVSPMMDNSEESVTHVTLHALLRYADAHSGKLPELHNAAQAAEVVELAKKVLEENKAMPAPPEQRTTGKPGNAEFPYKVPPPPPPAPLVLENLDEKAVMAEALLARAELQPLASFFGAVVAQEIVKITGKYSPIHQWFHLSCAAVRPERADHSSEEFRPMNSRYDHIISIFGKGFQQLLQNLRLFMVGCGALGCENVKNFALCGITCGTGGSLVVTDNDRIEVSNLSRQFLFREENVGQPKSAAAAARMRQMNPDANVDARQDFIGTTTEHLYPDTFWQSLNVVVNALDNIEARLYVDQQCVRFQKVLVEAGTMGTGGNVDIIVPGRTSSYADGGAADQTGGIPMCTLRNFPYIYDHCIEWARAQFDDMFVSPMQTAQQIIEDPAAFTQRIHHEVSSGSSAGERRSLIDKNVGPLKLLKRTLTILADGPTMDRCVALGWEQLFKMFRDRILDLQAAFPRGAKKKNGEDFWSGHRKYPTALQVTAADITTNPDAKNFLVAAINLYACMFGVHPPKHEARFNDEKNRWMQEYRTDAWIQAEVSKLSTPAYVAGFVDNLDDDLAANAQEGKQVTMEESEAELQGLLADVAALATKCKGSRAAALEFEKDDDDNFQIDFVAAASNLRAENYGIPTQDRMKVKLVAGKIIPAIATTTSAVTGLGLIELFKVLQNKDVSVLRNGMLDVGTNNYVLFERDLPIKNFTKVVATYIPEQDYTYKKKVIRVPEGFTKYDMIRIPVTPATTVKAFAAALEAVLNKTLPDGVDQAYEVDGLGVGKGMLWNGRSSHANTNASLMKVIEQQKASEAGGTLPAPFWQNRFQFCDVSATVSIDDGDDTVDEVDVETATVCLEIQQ
# [3] = target: AMP-activated protein kinase, AMPK (Homo sapiens) (UniProt P54646+O43741+P54619+Q9UGJ0+Q9Y478+Q13131+Q9UGI9); assay: AMP-dependent Kinase enzyme assay. An in vitro enzyme assay that detects ADP turnover that is directly proportional to AMPK activity. This uses naive AMPK that is activated during the assay with MK-8722; format: functional; conditions: 30 µM
# [4] = target: Sialic acid-binding Ig-like lectin 9 (Homo sapiens) (UniProt Q9Y336); assay: Hs-Siglec9 ALPHAscreen SOP 20170721; conditions: 10 µM
# [5] = tested on: Trypanosoma cruzi; assay: Trypanosoma cruzi phosphomannomutase and mannose-1-phosphate guanylyltransferase assay; format: functional; conditions: 10 µM
# [6] = target: T2, Arginase-2, mitochondrial (Homo sapiens) (UniProt P78540); assay: in vitro enzyme assay to detect the production of urea directly proportional to the activity of Arginase II; format: functional; conditions: 33.3 µM; note: in the data most compounds retested in dose-response had high values
# T2 sequence (whole entry): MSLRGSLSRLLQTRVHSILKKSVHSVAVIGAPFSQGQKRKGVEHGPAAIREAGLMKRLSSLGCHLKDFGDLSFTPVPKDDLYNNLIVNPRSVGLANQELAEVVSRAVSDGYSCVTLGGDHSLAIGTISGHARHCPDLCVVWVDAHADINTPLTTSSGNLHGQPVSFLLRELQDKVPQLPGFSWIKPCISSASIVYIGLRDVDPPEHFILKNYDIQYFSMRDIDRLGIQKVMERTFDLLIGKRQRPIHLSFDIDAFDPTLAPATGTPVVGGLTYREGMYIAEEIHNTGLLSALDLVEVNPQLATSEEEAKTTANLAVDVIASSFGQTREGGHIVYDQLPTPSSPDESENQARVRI
# [7] = target: T3, Proteasome subunit beta (Trypanosoma cruzi) (UniProt O96673); assay: Trypanosoma cruzi proteasome chymotrypsin-like activity (TcProtChymo) assay.; note: in the data most compounds retested in dose-response had high values; format: functional; conditions: 9.37 µM
# T3 sequence (whole entry): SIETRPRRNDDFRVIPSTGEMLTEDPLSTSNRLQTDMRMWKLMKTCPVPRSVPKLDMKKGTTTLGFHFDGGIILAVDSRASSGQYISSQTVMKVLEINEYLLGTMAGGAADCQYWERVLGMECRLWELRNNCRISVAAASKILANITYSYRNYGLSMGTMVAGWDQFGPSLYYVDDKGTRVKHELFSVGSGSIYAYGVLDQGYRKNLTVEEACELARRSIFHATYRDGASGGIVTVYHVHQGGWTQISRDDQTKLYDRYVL
# [8] = species on record: Homo sapiens; assay: To identify inhibition of the IFN signalling (Jak-Stat) pathway via expression of an eGFP reporter gene under the control of an IFN-stimulated response element (ISRE) containing MxA promoter.; format: functional; conditions: 30 µM
# [9] = target: T4, Tyrosyl-tRNA synthetase, putative (Trypanosoma cruzi (strain CL Brener)) (UniProt Q4DSP6); assay: Trypanosoma cruzi tyrosyl tRNA synthetase (TcYRS) _High Tyrosine SOP; format: functional; conditions: 30 µM; note: in the data most compounds retested in dose-response had high values
# T4 sequence (whole entry): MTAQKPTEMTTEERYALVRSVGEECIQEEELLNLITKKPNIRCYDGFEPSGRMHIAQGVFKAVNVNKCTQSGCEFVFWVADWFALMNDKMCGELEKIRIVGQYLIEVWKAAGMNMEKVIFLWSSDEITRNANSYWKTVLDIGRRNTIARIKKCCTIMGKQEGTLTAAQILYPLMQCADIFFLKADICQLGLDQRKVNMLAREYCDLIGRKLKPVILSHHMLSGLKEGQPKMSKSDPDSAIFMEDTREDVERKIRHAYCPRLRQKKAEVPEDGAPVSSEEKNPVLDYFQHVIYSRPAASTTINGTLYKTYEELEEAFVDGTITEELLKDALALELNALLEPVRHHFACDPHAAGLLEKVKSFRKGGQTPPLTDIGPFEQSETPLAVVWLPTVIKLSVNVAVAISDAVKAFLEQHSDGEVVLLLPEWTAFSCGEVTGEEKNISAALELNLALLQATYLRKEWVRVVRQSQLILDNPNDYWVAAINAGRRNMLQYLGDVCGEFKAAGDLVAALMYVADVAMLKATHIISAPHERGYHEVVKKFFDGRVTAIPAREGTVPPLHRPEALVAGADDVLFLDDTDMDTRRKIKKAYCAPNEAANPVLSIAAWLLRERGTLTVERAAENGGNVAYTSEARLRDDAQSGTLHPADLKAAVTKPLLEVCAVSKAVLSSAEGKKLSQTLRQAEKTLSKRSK
# [10] = target: T4, Tyrosyl-tRNA synthetase, putative (Trypanosoma cruzi (strain CL Brener)); assay: Trypanosoma cruzi tyrosyl tRNA synthetase (TcYRS) SOP; format: functional; conditions: 30 µM
# [11] = target: Chromo domain-containing protein 1 (Saccharomyces cerevisiae (strain ATCC 204508 / S288c) (Baker's yeast)) (UniProt P32657); assay: ScCHD-1 Enzyme Inhibition Assay; format: functional; conditions: 30 µM; note: in the data most compounds retested in dose-response had high values
# Sequence of Chromo domain-containing protein 1 (Saccharomyces cerevisiae (strain ATCC 204508 / S288c) (Baker's yeast)) (P32657 whole entry, the tested form may be a part): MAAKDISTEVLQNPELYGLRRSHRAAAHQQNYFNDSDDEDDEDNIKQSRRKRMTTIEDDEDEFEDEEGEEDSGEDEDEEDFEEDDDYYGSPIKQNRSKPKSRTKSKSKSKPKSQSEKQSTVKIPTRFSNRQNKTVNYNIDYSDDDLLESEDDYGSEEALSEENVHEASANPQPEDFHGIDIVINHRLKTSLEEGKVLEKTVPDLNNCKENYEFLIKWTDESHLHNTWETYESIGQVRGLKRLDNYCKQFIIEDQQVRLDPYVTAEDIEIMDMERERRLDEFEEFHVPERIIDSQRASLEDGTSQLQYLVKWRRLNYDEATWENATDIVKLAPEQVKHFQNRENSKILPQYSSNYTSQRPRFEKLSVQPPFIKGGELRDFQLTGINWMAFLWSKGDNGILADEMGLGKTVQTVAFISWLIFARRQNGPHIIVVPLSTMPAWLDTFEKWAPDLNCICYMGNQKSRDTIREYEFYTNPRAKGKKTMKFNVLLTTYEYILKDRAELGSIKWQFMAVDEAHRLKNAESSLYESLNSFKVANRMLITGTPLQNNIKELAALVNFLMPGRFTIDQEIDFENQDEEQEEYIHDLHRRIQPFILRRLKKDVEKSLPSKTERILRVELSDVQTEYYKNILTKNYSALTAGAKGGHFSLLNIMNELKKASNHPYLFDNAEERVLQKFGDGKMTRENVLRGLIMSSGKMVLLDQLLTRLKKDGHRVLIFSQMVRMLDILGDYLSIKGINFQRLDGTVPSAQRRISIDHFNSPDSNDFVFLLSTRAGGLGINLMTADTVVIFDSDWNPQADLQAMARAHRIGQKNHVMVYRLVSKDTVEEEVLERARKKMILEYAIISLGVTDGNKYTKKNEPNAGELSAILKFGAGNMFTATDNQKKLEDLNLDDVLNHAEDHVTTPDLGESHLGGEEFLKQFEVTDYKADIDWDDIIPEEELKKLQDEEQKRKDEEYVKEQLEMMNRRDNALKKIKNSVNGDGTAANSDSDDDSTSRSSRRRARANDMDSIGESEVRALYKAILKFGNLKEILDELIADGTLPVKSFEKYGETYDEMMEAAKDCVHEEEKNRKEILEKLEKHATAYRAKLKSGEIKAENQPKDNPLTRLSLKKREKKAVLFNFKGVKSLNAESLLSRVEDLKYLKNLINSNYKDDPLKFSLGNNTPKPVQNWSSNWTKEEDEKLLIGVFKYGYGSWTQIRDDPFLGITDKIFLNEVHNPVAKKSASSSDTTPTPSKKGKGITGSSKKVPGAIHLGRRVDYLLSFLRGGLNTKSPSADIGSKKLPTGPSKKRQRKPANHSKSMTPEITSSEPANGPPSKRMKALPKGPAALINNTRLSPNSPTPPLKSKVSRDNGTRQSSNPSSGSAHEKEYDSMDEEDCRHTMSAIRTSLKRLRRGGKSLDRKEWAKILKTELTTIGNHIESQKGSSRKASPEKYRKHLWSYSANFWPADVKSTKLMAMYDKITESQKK
# Sequence of Protein translocase subunit SecA (Escherichia coli (strain K12)) (P10408 whole entry): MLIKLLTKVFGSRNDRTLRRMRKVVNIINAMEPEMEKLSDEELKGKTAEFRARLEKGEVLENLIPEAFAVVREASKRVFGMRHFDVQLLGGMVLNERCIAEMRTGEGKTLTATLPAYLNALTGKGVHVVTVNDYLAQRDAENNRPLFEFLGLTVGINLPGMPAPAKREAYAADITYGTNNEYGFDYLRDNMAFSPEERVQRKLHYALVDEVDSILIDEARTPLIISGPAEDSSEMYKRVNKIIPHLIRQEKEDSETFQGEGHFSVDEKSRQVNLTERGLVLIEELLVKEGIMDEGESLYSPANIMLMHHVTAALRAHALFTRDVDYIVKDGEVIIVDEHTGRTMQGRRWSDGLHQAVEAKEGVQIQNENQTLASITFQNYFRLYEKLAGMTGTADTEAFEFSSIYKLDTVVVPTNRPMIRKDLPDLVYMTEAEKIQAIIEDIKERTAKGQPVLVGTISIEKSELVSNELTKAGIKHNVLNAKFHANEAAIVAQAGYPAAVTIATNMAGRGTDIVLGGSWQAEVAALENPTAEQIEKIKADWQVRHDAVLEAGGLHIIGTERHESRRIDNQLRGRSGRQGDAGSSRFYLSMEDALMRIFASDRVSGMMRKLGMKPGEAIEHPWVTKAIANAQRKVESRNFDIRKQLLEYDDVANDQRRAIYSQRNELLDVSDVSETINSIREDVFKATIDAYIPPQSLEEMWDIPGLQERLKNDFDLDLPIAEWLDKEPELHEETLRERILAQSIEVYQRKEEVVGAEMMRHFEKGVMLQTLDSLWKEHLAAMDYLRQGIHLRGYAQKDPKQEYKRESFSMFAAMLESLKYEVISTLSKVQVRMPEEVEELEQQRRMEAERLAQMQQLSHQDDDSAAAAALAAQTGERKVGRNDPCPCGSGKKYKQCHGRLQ
# Sequence of Sialic acid-binding Ig-like lectin 9 (Homo sapiens) (Q9Y336 whole entry): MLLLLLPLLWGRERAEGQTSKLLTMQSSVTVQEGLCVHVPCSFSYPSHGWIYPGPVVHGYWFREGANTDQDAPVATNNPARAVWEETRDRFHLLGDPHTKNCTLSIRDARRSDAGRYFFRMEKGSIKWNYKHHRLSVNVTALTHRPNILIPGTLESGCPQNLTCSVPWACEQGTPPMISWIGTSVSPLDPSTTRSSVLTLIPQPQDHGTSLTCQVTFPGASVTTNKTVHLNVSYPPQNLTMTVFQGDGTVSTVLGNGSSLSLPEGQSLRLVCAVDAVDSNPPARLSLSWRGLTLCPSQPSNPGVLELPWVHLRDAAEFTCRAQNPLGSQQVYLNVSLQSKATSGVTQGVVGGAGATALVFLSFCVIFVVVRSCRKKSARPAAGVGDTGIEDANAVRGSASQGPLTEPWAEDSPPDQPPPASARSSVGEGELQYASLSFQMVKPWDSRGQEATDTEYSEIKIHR
SMILES,Percent Effect [1] [%],Percent Effect [2] [%],Percent Effect [3] [%],Percent Effect [4] [%],Percent Effect [5] [%],Percent Effect [6] [%],Percent Effect [7] [%],Percent Effect [8] [%],Percent Effect [9] [%],Percent Effect [10] [%],Percent Effect [11] [%]
N#Cc1ccc(C(=O)NCCCNc2ccc(C(F)(F)F)cn2)cc1,-0.682,13.2,3.77,-0.309,-7.52,-0.766,9.02,35.5,7.35,17.1,-10.9
NC(=O)CN1CCCN(C(=O)c2ccn(-c3cccc(F)c3)n2)CC1,-1.81,6.94,-1.98,-6,-3.01,2.21,10.3,-17.8,-1.05,5.13,-0.989
Cc1ccc(CC(=O)NCCCNS(C)(=O)=O)cc1,-0.957,13.9,3.16,0.198,-2.56,-1.94,14.8,-1.21,6.25,15.2,-16.2
Cn1cccc1C(=O)N1CCN(Cc2ccncc2)c2ncccc2C1,1.82,13.3,9.01,8.59,-4.83,-57.2,12.1,13.8,8.33,10,-5.07
CCN(CC)C(C(=O)NCc1ccc(N2CCCC2)nc1)C(C)C (centres undefined),-6,5.41,-3.6,6.67,-5.94,-4.41,11.9,10.1,2.46,1.24,-4.84
CCS(=O)(=O)N1CCc2ccc(NC(=O)Nc3ccc(F)cc3F)cc21,-3.73,7.79,2.67,-0.508,8.58,-3.23,23,-1.71,-2.12,6.41,-9.26
CCSCCNC(=O)C(c1cccc(C)c1)N(C)C (centres undefined),0.71,16.2,4.54,18.5,4.83,1.43,12.1,20.1,6.88,17.1,-11.3
COc1ccc(Br)c(C(=O)N2CCC(c3n[nH]c(C4CC4)n3)CC2)c1,-4.1,16.5,1.39,2.29,0.513,-3.23,11.8,4.22,4.17,25.3,-27.6
CCCS(=O)(=O)N1CCC2(CN(c3ccsc3)C(=O)CN2C)C1 (centres undefined),-3.95,8.11,-1,-0.171,2.34,5.83,10.6,-4.15,9.9,6.1,-1.58
CN1CC(=O)N(c2ccccc2)CC12CCN(Cc1nccs1)C2 (centres undefined),3.96,5.33,4.18,-3.23,-6.95,-56.1,13,-0.957,4.17,22.5,-4.64
CNC(=O)CSc1cnn(CC(=O)Nc2cccc(Cl)c2C)c(=O)c1Cl,-2.17,5.48,-0.626,4.21,-4.31,2.73,17.6,9.06,4.3,12.5,1.71
CC(C)C(=O)N1CCN(C(=O)c2cscn2)[C@H]2CS(=O)(=O)C[C@H]21,-2.31,15.3,-5.83,5.33,2.04,4.42,13.9,-3.92,3.16,12.8,-0.218
CCC(C)(NCC(=O)N(c1ccccc1)C(C)C)c1nc(C)cs1 (centres undefined),1.71,8.11,-12.9,3.16,1.27,7.2,7.3,-1.37,4.3,13.6,-8.52
CCN1C(=O)C(C)(C)c2cc(NC(=O)c3ccco3)ccc21,-5.66,10.4,17.2,5.8,1.48,-13.8,12.7,19.7,12.9,21,0.612
Cc1ccc(CN2CC[C@H]3OCC[C@@H](c4nc(C)no4)[C@H]3C2)cc1,-4.22,5.41,2.69,-2.48,7.14,-4.14,15.3,-21.7,0,10.3,0.212
O=C(COCc1nc(-c2ccncc2)no1)NC1CCCCC1,-6.1,7.79,1.21,9.68,2.46,0,7.65,5.36,7.53,13.6,-2.34
Cc1csc(CNC(=O)NCC(O)c2cccc(Cl)c2)n1 (centres undefined),-1.7,8.11,-4.44,1.18,3.48,-2.38,20.5,24.4,3.7,12.2,-0.155
COc1cccc(CN2CCC(c3nccn3C(C)C)CC2)c1,-3.84,15.6,0.593,14.9,4.23,-5.52,11.5,-3.74,7.53,21,-7.09
CCC1(CC)Cc2ccccc2-c2nc(NCCO)[nH]c(=O)c21,-5.77,10.5,29.9,1.17,-2.63,3.55,26.4,29.8,5.32,10.4,-13.3
